Test results taken from the supplement of paper PMC10849652.
The full data set covers some 7,900 targets. This sample favours those with a hit. About 0.6% of all pairs of compound and target were hits.

How the values were obtained:
Test in all cases: log2 fold change, soluble protein after heating vs DMSO (PISA); higher = thermal stabilisation; K562 cells, 10 uM, 30 min; active = over 0.2 and 3.5 SD of the protein, either way, in both replicates (recomputed)
[1] = compound: Cc1ccc(NC(=O)c2ccc(CN3CC[C@H](N(C)C)C3)c(C(F)(F)F)c2)cc1Nc1nccc(-c2cncnc2)n1 [bafetinib]
Procedure, shortened: (§1)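 Quantification of soluble protein used TMTpro 16plex LC-MS/MS, with channel sums equalised. Samples were the supernatant after 21,000xg for 90 min of pooled aliquots from K562 cells (2×10^6 cells/mL) treated with 10 μM compound for 30 min, heated for 3 min over 48°C-58°C, and extracted in PBS with 0.5% NP-40 at 4°C. Values, from duplicates, describe thermal stability against control samples on a log2 fold-change scale.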

[2] = compound: Cc1cccc(CC(=O)N2CCc3c2ccc(-c2cn(C)c4ncnc(N)c24)c3F)n1
Procedure, shortened: as §1

[3] = compound: Cc1cn(-c2cc(NC(=O)c3ccc(C)c(Nc4nccc(-c5cccnc5)n4)c3)cc(C(F)(F)F)c2)cn1 [nilotinib]
Procedure, shortened: as §1

[4] = compound: Cc1nc(Nc2n[nH]c3c2CN(C(=O)N[C@H](CN(C)C)c2ccccc2)C3(C)C)c2sccc2n1
Procedure, shortened: as §1

[5] = compound: Cc1nc(Nc2ncc(C(=O)Nc3c(C)cccc3Cl)s2)cc(N2CCN(CCO)CC2)n1 [dasatinib]
Procedure, shortened: as §1

[6] = compound: Cc1ncc(-c2ccnc(Nc3ccc(S(C)(=O)=O)cc3)n2)n1C(C)C
Procedure, shortened: as §1

[7] = compound: Cn1cc(-c2ccc3c(c2)CCN3C(=O)Cc2cccc(C(F)(F)F)c2)c2c(N)ncnc21
Procedure, shortened: as §1

[8] = compound: Cn1cc(-c2ccc3nnc(C(F)(F)c4ccc5ncccc5c4)n3n2)cn1
Procedure, shortened: as §1

[9] = compound: Cn1cncc1[C@@](N)(c1ccc(Cl)cc1)c1ccc2c(c1)c(-c1cccc(Cl)c1)cc(=O)n2C [tipifarnib]
Procedure, shortened: as §1

[10] = compound: FC(F)(F)c1ccc(/C=C/c2nc(COc3ccc(CCCCn4ccnn4)cc3)co2)cc1 [mubritinib]
Procedure, shortened: as §1

Measured: log2 fold change

SART3, A0A499FI31
inactive: [1] -0.057 | [2] 0.039 | [3] -0.02 | [4] -0.189 | [5] -0.128 | [7] 0.029 | [8] -0.001 | [9] 0.008 | [10] 0.024
active: [6] -0.261

RPS13 (UniProt P62277)
inactive: [1] 0.342 | [2] 0 | [3] 0.017 | [4] 0.221 | [5] 0.088 | [6] -0.051 | [7] -0.237 | [8] -0.089 | [9] 0.204 | [10] -0.184

RPS16 (UniProt P62249)
inactive: [1] 0.279 | [2] -0.026 | [3] 0.07 | [4] 0.207 | [5] 0.053 | [6] -0.019 | [7] -0.078 | [8] -0.048 | [9] 0.107 | [10] -0.066

REEP4 (UniProt Q9H6H4)
inactive: [1] 0.021 | [2] 0.127 | [3] -0.017 | [4] -0.077 | [5] -0.079 | [6] 0.067 | [7] -0.052 | [8] -0.056 | [9] -0.109 | [10] -0.04

RRAS2 isoform 4 (UniProt P62070)
inactive: [1] -0.05 | [2] -0.082 | [3] 0.111 | [4] -0.021 | [5] 0.066 | [6] 0.025 | [7] 0.062 | [8] -0.03 | [9] 0.088 | [10] -0.025

RPA1 (UniProt P27694)
inactive: [1] 0.029 | [2] 0.019 | [3] -0.051 | [4] -0.1 | [5] 0.077 | [6] 0.016 | [7] -0.004 | [8] 0.015 | [9] -0.074 | [10] 0.026

RAB3IL1 (UniProt Q8TBN0)
UniProt Q8TBN0, sequence (Q8TBN0 whole entry, looked up): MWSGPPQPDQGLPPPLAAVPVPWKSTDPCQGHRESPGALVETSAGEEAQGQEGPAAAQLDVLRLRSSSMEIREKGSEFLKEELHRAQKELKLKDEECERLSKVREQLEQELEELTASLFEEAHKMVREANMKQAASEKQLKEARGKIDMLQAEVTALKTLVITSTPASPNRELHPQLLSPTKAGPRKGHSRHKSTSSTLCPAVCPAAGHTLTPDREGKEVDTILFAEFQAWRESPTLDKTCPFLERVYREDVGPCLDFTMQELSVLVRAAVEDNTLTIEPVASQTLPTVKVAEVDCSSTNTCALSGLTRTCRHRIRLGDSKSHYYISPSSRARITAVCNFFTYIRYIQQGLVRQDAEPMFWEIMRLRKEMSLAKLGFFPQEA
inactive: [1] -0.025 | [2] 0.034 | [3] -0.016 | [4] 0.012 | [5] -0.054 | [6] -0.015 | [7] -0.007 | [8] 0.002 | [9] -0.051 | [10] 0.017

SEC31A (UniProt O94979)
inactive: [1] 0.011 | [2] 0.019 | [3] -0.11 | [4] -0.042 | [5] -0.134 | [6] 0.054 | [7] -0.031 | [8] -0.057 | [9] -0.065 | [10] 0.079

SEH1L isoform 1 (UniProt Q96EE3)
inactive: [1] -0.083 | [2] 0.051 | [3] 0.012 | [4] -0.081 | [5] -0.008 | [6] -0.028 | [7] 0.015 | [8] -0.037 | [9] -0.11 | [10] 0.031

RIOK2 (UniProt Q9BVS4)
UniProt Q9BVS4, sequence (Q9BVS4 whole entry, looked up): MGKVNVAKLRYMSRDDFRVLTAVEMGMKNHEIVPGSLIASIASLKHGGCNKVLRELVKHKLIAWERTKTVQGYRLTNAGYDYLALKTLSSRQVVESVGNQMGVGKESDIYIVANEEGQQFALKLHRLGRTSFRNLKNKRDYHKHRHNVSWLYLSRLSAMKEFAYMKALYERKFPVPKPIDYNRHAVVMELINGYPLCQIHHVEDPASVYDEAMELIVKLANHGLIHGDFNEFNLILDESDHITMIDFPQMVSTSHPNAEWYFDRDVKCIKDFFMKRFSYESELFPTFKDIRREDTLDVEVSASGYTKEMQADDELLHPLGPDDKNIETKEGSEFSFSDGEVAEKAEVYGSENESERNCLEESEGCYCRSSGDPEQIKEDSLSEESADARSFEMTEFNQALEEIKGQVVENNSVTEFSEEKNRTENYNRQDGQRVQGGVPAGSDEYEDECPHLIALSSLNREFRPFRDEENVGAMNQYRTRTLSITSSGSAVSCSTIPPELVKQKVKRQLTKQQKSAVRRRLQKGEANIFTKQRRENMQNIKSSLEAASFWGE
inactive: [1] 0.27 | [2] 0.003 | [3] 0.094 | [4] 0.202 | [5] 0.013 | [6] 0.231 | [7] -0.041 | [8] -0.067 | [9] -0.003 | [10] 0.014

RBM4 (UniProt Q9BWF3)
inactive: [1] -0.049 | [2] -0.01 | [3] -0.047 | [4] -0.095 | [5] -0.033 | [6] -0.039 | [7] -0.054 | [8] -0.063 | [9] -0.013 | [10] -0.082

RAC1 (UniProt P63000)
inactive: [1] 0.184 | [2] -0.017 | [3] 0.073 | [4] 0.045 | [5] 0.007 | [6] 0.048 | [7] 0.024 | [8] -0.037 | [9] 0.106 | [10] 0.026

RPS21 (UniProt P63220)
inactive: [1] 0.087 | [2] -0.057 | [3] 0.011 | [4] 0.072 | [5] 0.1 | [6] -0.012 | [7] -0.009 | [8] -0.004 | [9] 0.017 | [10] 0.002

SENP6 (UniProt Q9GZR1)
UniProt Q9GZR1, sequence (Q9GZR1 whole entry, looked up): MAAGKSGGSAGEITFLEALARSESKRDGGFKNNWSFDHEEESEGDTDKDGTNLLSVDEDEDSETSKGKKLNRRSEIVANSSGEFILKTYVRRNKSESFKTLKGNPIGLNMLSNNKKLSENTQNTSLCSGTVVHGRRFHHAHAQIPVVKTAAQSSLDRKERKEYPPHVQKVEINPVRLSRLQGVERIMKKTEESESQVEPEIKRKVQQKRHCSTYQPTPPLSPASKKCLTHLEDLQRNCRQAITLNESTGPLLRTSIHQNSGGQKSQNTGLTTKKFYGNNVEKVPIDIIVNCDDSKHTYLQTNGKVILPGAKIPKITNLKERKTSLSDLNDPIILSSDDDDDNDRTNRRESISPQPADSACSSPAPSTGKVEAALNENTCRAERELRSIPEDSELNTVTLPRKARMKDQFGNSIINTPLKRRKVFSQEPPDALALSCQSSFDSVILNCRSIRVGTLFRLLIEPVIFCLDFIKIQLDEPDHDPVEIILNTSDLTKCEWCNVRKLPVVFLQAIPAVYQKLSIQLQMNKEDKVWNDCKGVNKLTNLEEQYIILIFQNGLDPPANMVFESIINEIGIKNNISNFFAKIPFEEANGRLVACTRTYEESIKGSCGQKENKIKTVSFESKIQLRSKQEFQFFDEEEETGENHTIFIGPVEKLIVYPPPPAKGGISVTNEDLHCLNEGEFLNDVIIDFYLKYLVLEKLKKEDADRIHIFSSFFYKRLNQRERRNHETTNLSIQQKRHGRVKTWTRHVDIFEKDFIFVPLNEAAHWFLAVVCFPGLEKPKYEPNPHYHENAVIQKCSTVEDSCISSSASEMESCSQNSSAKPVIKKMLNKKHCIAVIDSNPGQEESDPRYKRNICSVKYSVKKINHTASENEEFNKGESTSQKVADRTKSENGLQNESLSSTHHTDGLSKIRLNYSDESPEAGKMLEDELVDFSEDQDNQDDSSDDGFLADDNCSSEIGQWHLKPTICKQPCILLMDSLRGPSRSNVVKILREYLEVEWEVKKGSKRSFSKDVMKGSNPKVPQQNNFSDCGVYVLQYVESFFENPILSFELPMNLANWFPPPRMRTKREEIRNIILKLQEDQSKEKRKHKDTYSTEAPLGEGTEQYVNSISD
inactive: [1] 0.015 | [2] -0.015 | [3] 0.007 | [4] -0.038 | [5] -0.028 | [6] 0.063 | [7] 0.046 | [8] -0.013 | [9] 0.025 | [10] 0.053

ROR2 (UniProt Q01974)
inactive: [1] 0.024 | [2] 0.052 | [3] 0.009 | [4] -0.105 | [5] -0.124 | [6] 0.063 | [7] 0.043 | [8] -0.041 | [9] 0.03 | [10] 0.029

RB1CC1 (UniProt Q8TDY2)
UniProt Q8TDY2, sequence (Q8TDY2 whole entry, looked up): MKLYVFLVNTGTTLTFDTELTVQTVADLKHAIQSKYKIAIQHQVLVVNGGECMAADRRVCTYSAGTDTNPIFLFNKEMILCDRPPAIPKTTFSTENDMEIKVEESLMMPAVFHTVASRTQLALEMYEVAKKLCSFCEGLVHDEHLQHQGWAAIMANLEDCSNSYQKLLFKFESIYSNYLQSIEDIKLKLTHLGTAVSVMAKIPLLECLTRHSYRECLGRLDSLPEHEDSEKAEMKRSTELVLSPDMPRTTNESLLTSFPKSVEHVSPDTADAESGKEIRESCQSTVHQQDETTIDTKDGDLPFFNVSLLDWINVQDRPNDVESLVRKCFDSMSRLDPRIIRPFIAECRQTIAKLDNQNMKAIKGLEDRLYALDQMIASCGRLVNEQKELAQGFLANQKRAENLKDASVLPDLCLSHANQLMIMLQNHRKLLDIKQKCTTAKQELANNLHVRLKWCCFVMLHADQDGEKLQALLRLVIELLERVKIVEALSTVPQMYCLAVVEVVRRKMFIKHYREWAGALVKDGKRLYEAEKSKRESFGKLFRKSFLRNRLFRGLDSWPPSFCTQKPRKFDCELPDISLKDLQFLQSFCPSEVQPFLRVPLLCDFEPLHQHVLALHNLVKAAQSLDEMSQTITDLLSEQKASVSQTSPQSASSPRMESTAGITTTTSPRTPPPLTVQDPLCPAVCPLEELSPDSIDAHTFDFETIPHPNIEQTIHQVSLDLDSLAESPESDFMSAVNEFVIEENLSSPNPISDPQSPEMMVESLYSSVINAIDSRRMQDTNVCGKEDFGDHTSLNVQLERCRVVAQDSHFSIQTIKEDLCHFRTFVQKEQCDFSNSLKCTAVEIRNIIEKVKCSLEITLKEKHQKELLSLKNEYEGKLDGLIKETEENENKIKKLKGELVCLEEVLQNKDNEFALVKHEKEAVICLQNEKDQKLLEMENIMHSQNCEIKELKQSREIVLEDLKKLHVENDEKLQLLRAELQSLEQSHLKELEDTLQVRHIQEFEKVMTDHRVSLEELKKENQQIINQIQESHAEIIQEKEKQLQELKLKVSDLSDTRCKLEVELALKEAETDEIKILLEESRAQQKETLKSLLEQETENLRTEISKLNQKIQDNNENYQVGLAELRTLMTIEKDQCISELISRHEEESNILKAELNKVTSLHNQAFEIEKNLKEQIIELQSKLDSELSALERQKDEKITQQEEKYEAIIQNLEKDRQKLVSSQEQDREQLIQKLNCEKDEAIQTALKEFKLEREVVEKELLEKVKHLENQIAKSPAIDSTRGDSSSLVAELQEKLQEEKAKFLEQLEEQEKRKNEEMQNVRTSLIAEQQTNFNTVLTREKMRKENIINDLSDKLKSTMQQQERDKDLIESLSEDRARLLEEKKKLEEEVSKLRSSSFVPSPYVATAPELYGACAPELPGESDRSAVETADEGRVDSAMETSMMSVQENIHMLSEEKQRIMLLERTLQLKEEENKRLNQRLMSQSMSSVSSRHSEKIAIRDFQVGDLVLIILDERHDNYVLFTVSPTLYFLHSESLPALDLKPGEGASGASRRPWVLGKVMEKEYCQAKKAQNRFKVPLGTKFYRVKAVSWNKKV
inactive: [1] -0.037 | [2] 0.014 | [3] 0.009 | [4] 0.078 | [5] -0.103 | [6] -0.012 | [7] 0.029 | [8] 0.017 | [9] -0.069 | [10] 0.026

SCPEP1 (UniProt Q9HB40)
UniProt Q9HB40, sequence (Q9HB40 whole entry, looked up): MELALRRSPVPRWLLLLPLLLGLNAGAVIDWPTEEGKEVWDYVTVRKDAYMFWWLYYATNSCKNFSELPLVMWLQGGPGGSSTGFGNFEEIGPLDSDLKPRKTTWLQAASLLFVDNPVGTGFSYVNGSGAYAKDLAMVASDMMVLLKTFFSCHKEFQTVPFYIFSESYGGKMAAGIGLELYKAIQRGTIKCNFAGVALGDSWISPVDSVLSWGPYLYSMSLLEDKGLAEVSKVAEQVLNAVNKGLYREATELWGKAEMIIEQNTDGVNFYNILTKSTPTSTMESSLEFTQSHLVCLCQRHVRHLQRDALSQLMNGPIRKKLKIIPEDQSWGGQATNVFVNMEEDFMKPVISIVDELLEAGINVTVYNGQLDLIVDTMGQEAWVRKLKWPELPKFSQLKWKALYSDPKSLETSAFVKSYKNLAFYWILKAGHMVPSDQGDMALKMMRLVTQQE
inactive: [2] -0.013 | [3] 0.028 | [4] -0.006 | [5] -0.007 | [6] -0.004 | [7] 0.023 | [8] 0.034 | [9] 0.026 | [10] 0.04
active: [1] -0.499

RNF220 (UniProt Q5VTB9)
active: [8] 0.239
inactive: [1] -0.064 | [2] 0.008 | [3] 0.009 | [4] -0.058 | [5] 0.01 | [6] 0.037 | [7] -0.034 | [9] -0.003 | [10] 0.002

RAD50 isoform 2 (UniProt Q92878)
inactive: [1] -0.015 | [2] 0.009 | [3] -0.039 | [4] -0.112 | [5] -0.089 | [6] -0.016 | [7] 0.023 | [8] 0.042 | [9] -0.017 | [10] 0.063

SDCBP isoform 2 (UniProt O00560)
inactive: [1] -0.298 | [2] -0.066 | [3] 0.108 | [4] -0.219 | [5] -0.083 | [6] -0.205 | [8] -0.085 | [9] 0.109 | [10] 0.033

SF3B5 (UniProt Q9BWJ5)
UniProt Q9BWJ5, sequence (Q9BWJ5 whole entry, looked up): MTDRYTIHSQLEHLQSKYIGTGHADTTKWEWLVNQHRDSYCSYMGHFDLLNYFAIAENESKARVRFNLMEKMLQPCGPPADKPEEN
inactive: [1] -0.115 | [2] -0.056 | [3] 0.029 | [4] 0.008 | [5] -0.189 | [6] -0.064 | [9] -0.018 | [10] -0.043

RETREG3 (UniProt Q86VR2)
UniProt Q86VR2, sequence (Q86VR2 whole entry, looked up): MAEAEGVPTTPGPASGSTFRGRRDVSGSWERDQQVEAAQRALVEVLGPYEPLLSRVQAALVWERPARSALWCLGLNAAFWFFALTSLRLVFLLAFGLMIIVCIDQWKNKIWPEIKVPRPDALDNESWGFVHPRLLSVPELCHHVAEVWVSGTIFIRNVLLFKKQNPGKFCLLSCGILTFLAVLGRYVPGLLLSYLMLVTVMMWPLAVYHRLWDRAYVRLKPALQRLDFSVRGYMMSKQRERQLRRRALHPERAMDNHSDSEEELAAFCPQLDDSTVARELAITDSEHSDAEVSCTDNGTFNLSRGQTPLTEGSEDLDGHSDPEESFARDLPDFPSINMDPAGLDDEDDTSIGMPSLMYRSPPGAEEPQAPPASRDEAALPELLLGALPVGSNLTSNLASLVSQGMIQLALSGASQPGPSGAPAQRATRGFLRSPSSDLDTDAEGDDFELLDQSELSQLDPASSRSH
inactive: [1] -0.164 | [2] -0.032 | [3] 0.015 | [4] 0.003 | [5] -0.045 | [6] 0.033 | [7] -0.007 | [8] 0.11 | [9] -0.034 | [10] 0

RAB3IL1 (UniProt E9PK89)
inactive: [1] -0.053 | [2] 0.01 | [3] -0.007 | [4] -0.189 | [6] -0.101 | [7] 0.258 | [8] 0.056 | [9] -0.035

SETD3 (UniProt Q86TU7)
inactive: [1] -0.015 | [2] -0.005 | [3] 0.002 | [4] -0.009 | [5] 0.006 | [6] -0.023 | [7] 0.033 | [8] 0.031 | [9] 0.029 | [10] 0.052

SASH1 (UniProt O94885)
inactive: [1] -0.052 | [2] -0.006 | [3] -0.079 | [4] -0.071 | [5] -0.046 | [6] 0.034 | [7] 0.011 | [8] 0.073 | [9] 0.025 | [10] 0.032

RNF2 (UniProt Q99496)
inactive: [1] -0.102 | [2] 0.022 | [3] 0.065 | [4] -0.214 | [5] -0.106 | [6] 0.061 | [7] -0.005 | [9] -0.026 | [10] -0.031

SEC24A (UniProt O95486)
inactive: [1] -0.018 | [2] 0.041 | [3] -0.126 | [4] 0.021 | [5] -0.121 | [6] -0.012 | [7] 0.008 | [8] 0.016 | [9] -0.005 | [10] 0.017

RPS12 (UniProt P25398)
inactive: [1] 0.112 | [2] 0.006 | [3] 0.002 | [4] 0.126 | [5] 0.08 | [6] -0.012 | [7] -0.013 | [8] -0.004 | [9] 0.049 | [10] -0.08

RRP36 (UniProt Q96EU6)
UniProt Q96EU6, sequence (Q96EU6 whole entry, looked up): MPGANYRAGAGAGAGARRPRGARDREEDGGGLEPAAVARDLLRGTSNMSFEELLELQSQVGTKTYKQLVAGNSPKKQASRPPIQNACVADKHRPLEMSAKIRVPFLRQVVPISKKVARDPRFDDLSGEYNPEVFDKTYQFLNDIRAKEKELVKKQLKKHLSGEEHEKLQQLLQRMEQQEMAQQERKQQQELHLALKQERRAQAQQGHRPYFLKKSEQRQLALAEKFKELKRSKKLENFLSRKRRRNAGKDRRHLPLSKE
inactive: [1] 0.428 | [2] 0.054 | [3] -0.007 | [4] 0.203 | [5] 0.164 | [6] -0.011 | [7] -0.319 | [8] -0.016 | [9] 0.208 | [10] -0.132

RALY (UniProt Q9UKM9)
inactive: [1] 0.077 | [2] -0.069 | [3] -0.029 | [4] 0.051 | [5] 0.249 | [6] -0.151 | [7] -0.596 | [8] -0.011 | [9] -0.118 | [10] -0.257
